Test results from PubChem BioAssay (NCI).
About 79,000 compounds went through this panel and 15% of them were active in at least one assay; those are over-represented in the sample as a whole. Values without a mark were called inactive. Calls of active or inactive are those of the source. No stated cut-off is given here; in the data, active means growth inhibition above about 70%; inactive means the rest.

Columns and labels:
[1] = NCI Yeast Anticancer Drug Screen. Data for the rad50 strain (AID 155);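 further: 0% = growth of vehicle-only cultures of the same strain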; conditions: S. cerevisiae rad50 strain growth inhibition, hits give high values
Procedure, shortened: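 Growth of the mutant yeast was measured after compound exposure and referenced to vehicle-treated cultures.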

[2] = NCI Yeast Anticancer Drug Screen. Data for the mec2-1 strain (AID 157); conditions: S. cerevisiae mec2-1 strain, hits give high values
Procedure, shortened: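 Growth inhibition is read against vehicle-treated controls after compound exposure of the mec2-1 yeast strain, which is defective in DNA damage repair or cell cycle control.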

[3] = NCI Yeast Anticancer Drug Screen. Data for the sgs1 mgt1 strain (AID 161);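 further: 0% = growth of cultures given vehicle only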; conditions: S. cerevisiae sgs1 mgt1 strain, hits give high values
Procedure, shortened: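 Compounds are added to genetically altered yeast, and growth is compared with cultures given vehicle alone to give percent inhibition.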

[4] = NCI Yeast Anticancer Drug Screen. Data for the cln2 rad14 strain (AID 165);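 further: 0% = growth equal to vehicle treated cultures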; conditions: S. cerevisiae cln2 rad14 strain, hits give high values
Procedure, shortened: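 Growth inhibition, relative to vehicle-treated controls, is the read-out. The test organism is a yeast strain with defined genetic alterations, cln2 rad14.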

[5] = NCI Yeast Anticancer Drug Screen. Data for the bub3 strain (AID 167); conditions: S. cerevisiae bub3 mutant strain, hits give high values
Procedure, shortened: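 Whole-cell yeast assay. The mutant strain was incubated with compounds, and growth inhibition was determined by comparison with vehicle-treated cells.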

[6] = NCI Yeast Anticancer Drug Screen. Data for the mlh1 rad18 strain (AID 175); conditions: S. cerevisiae mlh1 rad18 strain growth inhibition, hits give high values
Procedure, shortened: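 Cells of a genetically altered yeast strain, deficient in DNA damage repair, were treated with compound. Their growth was then compared with that of vehicle-treated cultures to give inhibition.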

[7] = at 5.0 µM (retest, dose inferred, filed as 0.5)
[8] = at 50.0 µM (retest, dose inferred, filed as 5.0)

| SMILES | growth inhibition [1, 7] | growth inhibition [1, 8] | growth inhibition ([1]; at 50.0 µM) | growth inhibition [2, 7] | growth inhibition [2, 8] | growth inhibition ([2]; at 50.0 µM) | growth inhibition [3, 7] | growth inhibition [3, 8] | growth inhibition ([3]; at 50.0 µM) | growth inhibition [4, 7] | growth inhibition [4, 8] | growth inhibition ([4]; at 50.0 µM) | growth inhibition [5, 7] | growth inhibition [5, 8] | growth inhibition ([5]; at 50.0 µM) | growth inhibition [6, 7] | growth inhibition [6, 8] | growth inhibition ([6]; at 50.0 µM) |
| --- | --- | --- | --- | --- | --- | --- | --- | --- | --- | --- | --- | --- | --- | --- | --- | --- | --- | --- |
| C(=[CH]/[Sn]([c]1ccccc1)([c]1ccccc1)[c]1ccccc1)/c1ccccc1 | 96% (active) | 88% (active) | 94.8% (active) | 95% (active) | 94% (active) | 98.4% (active) | 98% (active) | 92% (active) | 96.2% (active) | 92% (active) | 86% (active) | 95% (active) | 97% (active) | 85% (active) | 99.2% (active) | 97% (active) | 84% (active) | 94.1% (active) |
| CCCCC/C(=C/C=C/c1ccc(Cl)cc1)CN(C)C | 11% | 97% (active) | 99.5% (active) | 8% | 98% (active) | 99.8% (active) | 49% | 98% (active) | 99.7% (active) | 13% | 97% (active) | 99.5% (active) | 6% | 98% (active) | 99.8% (active) | 7% | 97% (active) | 99.7% (active) |
| O=S(=O)(Nc1cccc(C2=NCCN2)c1)c1ccc2c(S(=O)(=O)Nc3cccc(C4=NCCN4)c3)cccc2c1 | -3% | 9% | 82.5% (active) | 6% | 2% | 9.45% | -5% | 2% | 88.3% (active) | -1% | 6% | 13.6% | -7% | -12% | 4.8% | -2% | 3% | 78.2% (active) |
| CN(C)C(=S)/N=c1\ss/c(=N\S(=O)(=O)c2ccccc2)n1-c1ccccc1 | 0% | 0% | 37.6% | -5% | -13% | 51.9% | -2% | 26% | 64.9% | -10% | -21% | 9.6% | -52% | -2% | 29.1% | -1% | 15% | 59.7% |
| S=C(NC(=S)Nc1ccccc1)Nc1ccccc1 | 0% | 29% | 93.8% (active) | -5% | 37% | 82.9% (active) | 7% | 69% | 96.3% (active) | -8% | 8% | 91.7% (active) | -1% | 21% | 96.3% (active) | 8% | 55% | 95.3% (active) |
